Results filed as inconclusive are left out. Active and inactive are the calls of the source. The call rests on the fitted dose curve; in most records, active means well fitted curve in the direction sought with a large enough effect; inconclusive means small, poorly fitted or top-dose-only effect, or another doubt; inactive means no such curve, though single readings can be large or run the other way.

In this experiment the target is Polyunsaturated fatty acid lipoxygenase ALOX15 (Homo sapiens) (UniProt P16050). As to the kind of experiment: Counterscreen qHTS for inhibitors of human arachidonate 12S-lipoxygenase (ALOX12): ALOX15 Assay. The settings on record: purified ALOX15 enzyme activity; series mostly up to 110 µM. The gist of the method: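 Xylenol orange–ferric complex formation, read as the 573 nm to 405 nm absorbance ratio, tracks product from 50 uM arachidonic acid turned over for 30 min at RT. Enzyme is 40 nM ALOX15, pH 7.5 HEPES buffer, compound-preincubated 15 min.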
Polyunsaturated fatty acid lipoxygenase ALOX15 (Homo sapiens), sequence (P16050 whole entry, looked up): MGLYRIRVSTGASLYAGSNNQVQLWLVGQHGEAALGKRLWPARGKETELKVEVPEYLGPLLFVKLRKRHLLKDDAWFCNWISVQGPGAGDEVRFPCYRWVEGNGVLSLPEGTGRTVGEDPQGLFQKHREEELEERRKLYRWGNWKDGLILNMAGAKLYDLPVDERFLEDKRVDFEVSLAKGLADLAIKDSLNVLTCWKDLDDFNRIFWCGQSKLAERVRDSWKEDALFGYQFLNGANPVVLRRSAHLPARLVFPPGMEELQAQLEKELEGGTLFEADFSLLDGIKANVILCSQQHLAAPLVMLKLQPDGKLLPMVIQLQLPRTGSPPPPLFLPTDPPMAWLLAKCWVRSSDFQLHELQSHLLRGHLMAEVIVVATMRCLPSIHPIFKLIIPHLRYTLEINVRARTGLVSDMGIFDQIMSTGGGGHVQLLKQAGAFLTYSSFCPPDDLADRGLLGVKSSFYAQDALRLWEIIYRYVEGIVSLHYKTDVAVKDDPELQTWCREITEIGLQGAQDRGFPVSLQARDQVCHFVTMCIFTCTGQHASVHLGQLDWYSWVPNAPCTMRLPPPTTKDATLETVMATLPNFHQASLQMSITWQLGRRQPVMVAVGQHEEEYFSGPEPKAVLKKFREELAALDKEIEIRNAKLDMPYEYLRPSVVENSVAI
For orientation: The purpose of a counterscreen is to sort out artefacts and off-target activity.
Take `O=C(O)CCC(=O)N1Cc2ccccc2CC2(CCCN2CC2CCNC2)C1` (stereo not drawn): the call was inactive.
Regarding `O=Cc1ccccc1-c1ccc(OC(F)(F)F)cc1`, the call was inactive.
For `CN1CC(=O)N(C2CCCNCC2)Cc2c1ncnc2N1CCSCC1` (stereo not drawn), the outcome was inactive.
As for `O=C(c1ccc(C(F)(F)F)cc1)N1CCc2nc(C3CC3)nc(-c3ccc(Cl)cc3)c2C1`, the call was inactive.
Take `CC(=O)N1CCCC2(CC(c3ccccn3)=NO2)C1` (stereo not drawn): the outcome was inactive.
Then `CC(=O)Nc1ccc(CN2CCC(c3nc4ccc(C)cc4c(=O)[nH]3)CC2)cc1`, with “inactive”; and `O=C(Nc1ccccc1)N1CCC(c2nnc3n2CCNC3)CC1`, with “inactive”.
For the compound `Cc1ccc(-c2ccccc2CN)cc1Cl`, the compound was classed as inactive.
To `CC(C)C(=O)N1CCCC2(Cc3ccccc3CN2[S+](=O)([O-])c2ccccc2)C1` (stereo not drawn) belongs “inactive”; to `COc1ccc(F)cc1-c1ccccc1C=O`, “inactive”.
For `CCC(=O)N1Cc2ccccc2CC2(CCN(CC3CCNCC3)CC2)C1`, the result was inactive.
In the case of `CN1CC(=O)N(C2CCNCC2)Cc2c(NCCN3CCOCC3)ncnc21`, the outcome was inactive.
For the compound `O=C(c1ccccc1)N1CCn2c(nn(-c3cccc(Cl)c3)c2=O)C1`, the compound was classed as inactive.
Take `COc1cccc(-c2ccc(CN3C4CCC3CN(C(=O)Nc3ccccc3F)C4)cc2)c1`: the compound was called inactive.
On to `NC(C(=O)N1CCC2(CC1)CN(C(=O)Cc1cccc(Cl)c1)CCO2)c1ccccc1` (stereo not drawn), for which the compound was called inactive.
`COc1cccc(N2C(=O)NC(=NC3CCCC3)C23CCCN(CC2CC2)C3)c1` (stereo not drawn): the call was inactive.
For the compound `COc1ccc(N2CC3CCC(C2)N3CC(C)C)cc1`, the result was inactive.
Consider `COc1ccc(N2CC3CCC(C2)N3Cc2ccc(C#N)cc2)cc1`, for which the compound was classed as inactive.
`O=C1NCc2ccccc2CC12CCN(Cc1c(F)cccc1F)C2` (stereo not drawn): the compound was classed as inactive.
Take `O=S1(=O)CCCN1C1CCN(Cc2cccc3ccccc23)CC1`: the call was inactive.
With `COc1ccc(CN2CCC3(C2)C(=O)Nc2ccccc23)cc1` (stereo not drawn), the compound was called inactive.
For the compound `CN1CC(=O)N(C2CCNCC2)Cc2c(NC3CCCCC3)ncnc21`, the outcome was inactive.
For the compound `Cc1ccc2nc(C3CCCN(Cc4ccccc4)C3)[nH]c(=O)c2c1` (stereo not drawn), the call was inactive.
In the case of `CCCC(=O)N1Cc2ccccc2CC2(CCCN(C)C2)C1` (stereo not drawn), the compound was called inactive.
Take `O=C1NCc2ccccc2CC12CCCN2Cc1ccc(Cl)s1` (stereo not drawn): the call was inactive.
As to `COc1ccc(CN2CCC3(Cc4ccccc4CNC3=O)C2)c(O)c1` (stereo not drawn), the compound was called inactive.
For the compound `COc1ccc(N2CC3CCC(C2)N3Cc2ccc(-c3cccnc3)cc2)cc1`, the call was inactive.
For the compound `Fc1ccc(CN2CCC3(CC(c4cccc(C(F)(F)F)c4)=NO3)C2)cc1` (stereo not drawn), the compound was called inactive.
Regarding `COc1ccc(N2CC3CCC(C2)N3Cc2cccc(Cl)c2)cc1`, the call was inactive.
`COc1ccc(OC2CN(Cc3cccc4ccccc34)C2)cc1`: the compound was classed as inactive.
Regarding `CCc1nc2c(c(-c3ccc(OC)cc3)n1)CN([S+](=O)([O-])c1c(C)noc1C)CC2`, the result was inactive.
With `CN1CC(=O)N(C2CCNCC2)Cc2c1ncnc2N1CCC(N2CCOCC2)CC1`, the outcome was inactive.
As to `CNCc1ccccc1C(F)(F)F`, the compound was called inactive.
On to `CC(=O)N1CCN(c2ncnc3c2CN(C2CCCNCC2)C(=O)CN3C)CC1` (stereo not drawn), for which the compound was called inactive.
Consider `O=C1NCc2ccccc2CC12CCCN2Cc1ccccc1Cl` (stereo not drawn), for which the result was inactive.
Turning to `CN1CC(=O)N(C2CCCNCC2)Cc2c1ncnc2N1CCCCC1` (stereo not drawn), the call was inactive.
Take `COc1ccc(CCNc2ncnc3c2CN(C2CCCNC2)C(=O)CN3C)cc1` (stereo not drawn): the outcome was inactive.
On to `O=C(C1CCCC1)N1Cc2ccccc2CC2(CCCN(CC3CCNC3)C2)C1` (stereo not drawn), for which the result was inactive.

(Values after PubChem BioAssay AID1671192 (National Center for Advancing Translational Sciences (NCATS), 2021).)
